A number with no mark means an inactive call.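 Rule for the calls: active = MAPPIT score above the 99th percentile of random reference set scores in the same batch; inactive = at or below it.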

Assay in all cases: MAPPIT interaction score (arbitrary units); higher = stronger binary interaction signal, active = hit call of the paper
One experiment has as its target JMJD4. The following applies: MAPPIT configuration: N-N; pair source set: Curagen_low_conf.
For a further experiment, the target named is Pdha. The following applies: MAPPIT configuration: N-N; pair source set: Lit-BS-16.
In another experiment the target is Pih1D1. The following applies: MAPPIT configuration: N-N; pair source set: Finley_Y2H.
Another experiment addresses Sms. The following applies: MAPPIT configuration: N-N.
The target of another experiment is Hrb27C. The following applies: MAPPIT configuration: N-N; pair source set: Lit-BM-16.
The target in a further experiment is Hsc70-1. The following applies: MAPPIT configuration: N-N; pair source set: DPIM.
In the next experiment the target is JIL-1. The following applies: MAPPIT configuration: N-N; pair source set: Lit-BM-16.
The target in another experiment is TrxT. The following applies: MAPPIT configuration: N-N; pair source set: screen_2.
For a further experiment, the target named is Ing3. The following applies: MAPPIT configuration: N-N; pair source set: Curagen_low_conf.
In a further experiment the target is Hsp27. The following applies: MAPPIT configuration: N-N; pair source set: Curagen_low_conf.
In a further experiment the target is Ilp6. The following applies: pair source set: RRS.
The next experiment addresses Hsp60B. The following applies: MAPPIT configuration: N-N; pair source set: Lit-BS-16.
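Note: HEK293T cells with Epo stimulation, STAT-responsive firefly luciferase reporter, fold induction versus unstimulated cells divided by the larger fold induction of two negative controls lacking either bait or prey.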

B1: Hsp60B (protein)
chain: MFRSCVPKAITSSRCFARMYSKDVRFGSGVRAMMIRGVDILADAVAVTMGPKGRSVIVERPWTSPKITKDGFTVARSIALKDQHMNLGAKLVQDVADNTNESAGDGTTTATVLARAIAKEGFNQITMGANPVEIRRGVMLAVDVVKDKLKEMSKAVETREEIQQVATLSANGDTEIGRLIGEATDKVGPRGTITVKDGKRLKDELNIIQGLRFDNGYVSPFFVNSSKGSKVEFANALVMISLKKITGLSQIVKGLEQSLRQRRPLIIIAEDISGEALNALVLNKLRLGLQVCAVKSPSYGHHRKELIGDISAATGATIFGDDINYSKMEEAKLEDLGQVGEAVISKDSTMLLQGKPKTGLLEMRIQQIQDELAEKQIKPEQRDRLRQRLSALTKGVAVLHIGGGSEVEVNEKKDRVVDALNATRAAIEEGIVPGGGTAFLRCIPYLQELKTESADLQKGVDIVCNALRMPCQTIAQNAGVDGPMVVAKVLNGSEDYGYDAMGDEYCRLVEKGIIDPTKVLRTAITDAAGVASLLSTTEVVITDSRNDDLLSKLSGAGGGMDDGLDMNMGGLEELAALSGLGGMGGMGGMGGMGGMGGMGGGFGGMGAGGGMSASASNDGPTAEEMNEMVKAIPGMEQVEVRDIDSGMM
Turning to B1, the MAPPIT interaction score with JMJD4 is 0.939; with Pdha, 1.16; with Pih1D1 it was 0.845; in the experiment with Sms (pair source set: Finley_Y2H), 1.94; with Sms (pair source set: Lit-BM-16), 1.8.

B2: sqd (protein)
chain: MAENKQVDTEINGEDFTKDVTADGPGSENGDAGAAGSTNGSSDNQSAASGQRDDDRKLFVGGLSWETTEKELRDHFGKYGEIESINVKTDPQTGRSRGFAFIVFTNTEAIDKVSAADEHIINSKKVDPKKAKARHGKIFVGGLTTEISDEEIKTYFGQFGNIVEVEMPFDKQKSQRKGFCFITFDSEQVVTDLLKTPKQKIAGKEVDVKRATPKPENQMMGGMRGGPRGGMRGGRGGYGGRGGYNNQWDGQGSYGGYGGGYGGYGAGGYGDYYAGGYYNGYDYGYDGYGYGGGFEGNGYGGGGGGNMGGGRGGPRGGGGPKGGGGFNGGKQRGGGGRQQRHQPY
Regarding B2, in the experiment with Hrb27C, the MAPPIT interaction score was -0.206.

B3: caly (protein)
chain: MNAAGGGSGAQAAAVAAGNNSLSHNALLSTASGATTMPMAQLADGWLELESDPGLFTLLLKDFGCHDVQVEEVYDLQKPIESPYGFIFLFRWIEERRARRKIVETTAEIFVKDEEAISSIFFAQQVVPNSCATHALLSVLLNCNENNLQLGDTLSRLKTHTKGMSPENKGLAIGNTPELACAHNSHAMPQARRRLERTGAGVSSCRFTGEAFHFVSFVPINGQLFELDGLKPYPMNHGGWEDSEDWTDKFRRVMAERLGIATGEQDIRFNLMAVVPDRRIAITHKLKMLRTNQAIVSGTLQKLLKADEQGESGNGDSQRPDTPTTLLEPSAFTARDLQSLLKNLDTEIAINEQHLADENDRRHMFKVDASRRTHNYDKFICTFLSMLAHQGVLGELVSQHLLPSKKVSGQGAANRISKQSTTASAGGSTAAGTASTPKTQQQQAAAAKNGKSPSKTPGRRRKGRNKCRKRK
Consider B3, for which the MAPPIT interaction score in the experiment with Hsc70-1 is 2.29.

B4: msl-2 (protein)
chain: MAQTAYLKVTRIAMRSASNLSKRRVEELNSGLGELRQLLSCVVCCQLLVDPYSPKGKRCQHNVCRLCLRGKKHLFPSCTQCEGCSDFKTYEENRMMAAQLLCYKTLCVHLLHSALFGELAGMRPQVARELVPRIKLPPKTTQEFIREGSNISDTFDIFLPQPDLPFLKDMPTSLPAETPPTSAVTTPELPYDHHLNISDIEAEAAATAEQGHFSPLPLLPTGSRMGMLSHAGQIVIATESSESGFMDQAWTDQVDLSGTVSVSKYTNSGNNFAVSYVMPTSATTKFDPQELQIGQVVQMADSTQLAVLAAVEETVETSTQLTVLSTTVEETVETSTQLEVLTSAEEPNEISDQLANLQVEESDEALVEETVEEAEGTSIPSEVVAEHMEEDQHLDVHTSQSPTQTEMEEAVEEHVATKTQLGHVQTELQDAESLQKDFEDAKAAAEEAKEKEKDLHAISAELQKEDSDEPTLKRKRTRTLKASQAAKIEPVPSEVKTKVQSGKGALRRIRGKDKEEKVKPPKPKCRCGISGSSNTLTTCRNSRCPCYKSYNSCAGCHCVCCKNPHKEDYVESDEDDDLEDFEMPKDVPEPMTQSEEPVVAEPRQEENSMAPPDSSAPISLVPLNNLQQSQHPLVLVQNEKGEYQGFNIFQGSKPLDPVTVGFTIRVQLQHTDGFGSLPQYAYIMPTIDPPNPPAPSLSPPPPPAPDREVIEPPAKKFRTSRTRRGRANFSALDTVDELVSGGSRSNSAAGDRSSATDNAHSLFEEIMSGSDDL
On to B4, for which the MAPPIT interaction score was 0.418 with JIL-1 and 0.135 with TrxT.

B5: HBS1 (protein)
chain: MSRHRIVRTMDYNDEYDGYDDIYGHSVEDEHCISPTDAQQWLYDRARGQQSISAFISKNKDIQEEEADEDEDEDAAFAKARRDSESFQMPQLDEIEQAKLSSCVDEVRSVVGDAVSERRIVETSMKFDYDMQKILDEILNEETNKSAKPAVNKMKAPAAPVLPKTVSKTVPTPPPKISLKEPRRGFEIPSPKVPSSPVVSGRNTPVDISAGDDISRSSATVFKVSKEQAVRNARQLYEKERADQKSHIHMIVIGHVDAGKSTLMGHLLYDTGNVSQRVMHKHEQESKKLGKQSFMYAWVLDETGEERARGITMDVGQSRIETKTKIVTLLDAPGHKDFIPNMISGATQADVALLVVDATRGEFESGFELGGQTREHAILVRSLGVNQLGVVINKLDTVGWSQDRFTEIVTKLKSFLKLAGFKDSDVSFTPCSGLTGENLTKKAQEPALTNWYSGRHLLDVIENFKIPERAIDRPLRMSVSDIYKGTGSGFCISGRVETGVLCLNDKVLVGASREQAQVKSLTMNEFPQTCVFAGDQVSVTLPALDINNVTVGCIISDPQTPIPVTTRFQARIIVFNVKVPITMGFPVLLHHQSLIEPAVVCKLTASIHKSTGEVVKKKPRCLGNNSCALVELETSRPICIERYADFKELGRVMLRVAGVTIAAGMVTKIR
With B5, the MAPPIT interaction score with Ing3 is 0.0794.

B6: Lis-1 (protein)
chain: MKMVLSQRQREELNQAIADYLGSNGYADSLETFRKEADLSTEVEKKFGGLLEKKWTSVIRLQKKVMELEAKLTEAEKEVIEGAPTKNKRTPGEWIPRPPEKFSLTGHRASITRVIFHPIFALMVSASEDATIRIWDFETGEYERSLKGHTDSVQDVAFDAQGKLLASCSADLSIKLWDFQQSYECIKTMHGHDHNVSSVAFVPAGDYVLSASRDRTIKMWEVATGYCVKTYTGHREWVRMVRVHIEGSIFATCSNDQTIRVWLTNSKDCKVELRDHEHTVECIAWAPEAAASAINEAAGADNKKGHHQGPFLASGSRDKTIRIWDVSVGLCLLTLSGHDNWVRGLAFHPGGKYLVSASDDKTIRVWDLRNKRCMKTLYAHQHFCTSIDFHKAHPYVISGSVDQTVKVWECR
In the case of B6, in the experiment with Hsp27, the MAPPIT interaction score was -0.515.

B7: Coprox (protein)
chain: MNALRHTISLVSLGTFQLVRRTRGPHARGFLLGTGLGLASFSAVTYAHSAEAVDPKVNGVQMNTSRFMAEPITDSKALLGDKENMRHRMEILIMEIQAEFCRALEAEENCGQKFKVDRWERPEGGGGITCVLQDGDVFEKAGVNISVVTGSLPPAAVQQMRARGKNLKEGASLPFFASGVSAVIHPRNPHVPTIHFNYRYFEVETAKGEKQWWFGGGTDLTPYYLCEKDASHFHQTLKSACDEHDPTYYPRFKKWCDDYFRIKHRNESRGIGGIFFDDIDSPNQEAAFNFVSSCARAVIPSYVPLVRKHKNREYGNNERQWQLLRRGRYVEFNLIYDRGTKFGLYTPGARYESILMSLPLHARWEYMHEPKSQSEEGKLMKVLKNPKDWV
In the case of B7, the MAPPIT interaction score in the experiment with Ilp6 (MAPPIT configuration: N-C) was 0.0185; with Ilp6 (MAPPIT configuration: N-N) it was -0.101.

B8: mael (protein)
chain: MAPKKHSGFMMFVNEWRNRNAEGRRMTLAQAVSHCGTIWEKMNTQQRGPYNSGGKDANVAQRAKRESSNGHGQVDKAQREATESLMDMKRTIERLVLNAKMSHDLENAKFVFVAFNYFTKALTTDVYVPAEFAACEYSLKEGIRSIYSTMIDPGQIIFGQGSDALLHSSTTHDLPLPPNALGEKNMTKLYRNIVDYLSKCQGKGKTLVVFTPAENITMVKSCFRYLECDDDFRDGGEKIQVFDIQYLLFILKKEVMNVADLNDEKINKFATDAFFKKDFFEFTAGIACQYHEDNDRTKYCTQSMVTRWAYTFTDFMCGDLAITVQPGKHIPAQTKPNYLIISSYASSLDHESSFDSFYSLPGSGVKKESQPEACSLSSSRLSVASSSYKPIDHTSFAANLNEVSEFPSLGMRNSSKHHGIAASAQREWNARNLPTHSRLIRKVSDNDFSVNGADGKLKK
Take B8: in the experiment with Hsc70-1, the MAPPIT interaction score was 2.36.

B9: Sf3b3 (protein)
chain: MYLYNLTLQKATGVTHAVHGNFSGGKQQEVLLSRGKSLELLRPDSNTGKVHTLLSTEIFGCVRALMAFRLTGGTKDYIVVGSDSGRIVILEYNPSKNALEKVHQETFGKSGCRRIVPGQYFAIDPKGRAVMIGAVEKQKLAYIMNRDTQARLTISSPLEAHKSNTLTYHMVGVDVGFDNPMFACLEIDYEEADMDPSGDAAQRTQQTLTFYELDLGLNHVVRKYSEPLEEHANFLVSVPGGNDGPSGVLICSENYLTYKNLGDQHDIRCPIPRRRNDLDDPERGMIFICSATHRTKSMYFFLLQTEQGDIFKITLETDDDVVSEIKLKYFDTVPPATAMCVLKTGFLFVASEFGNHYLYQIAHLGDDDDEPEFSSAMPLEEGETFFFAPRALKNLVLVDELPSFAPIITSQVADLANEDTPQLYVLCGRGPRSTLRVLRHGLEVSEMAVSELPGNPNAVWTVKKRADDEFDAYIIVSFVNATLVLSIGETVEEVTDSGFLGTTPTLCCAALGDDALVQVYPDGIRHIRSDKRVNEWKAPGKKSITKCAVNQRQVVITLSGRELVYFEMDPTGELNEYTERSEMPAEIMCMALGTVPEGEQRSWFLAVGLADNTVRILSLDPNNCLTPCSMQALPSPAESLCLVEMGHTESTTQGGLDDDAPAQRSGNNKGTIYLNIGLSNGVLLRTVLDPVSGDLADTRTRYLGSRPVKLFRIKMQGSEAVLAMSSRTWLSYYHQNRFHLTPLSYETLEYASGFSSEQCSEGIVAISTNTLRILALEKLGAVFNQVAFPLQYTPRTFVIHPDTGRMLIAETDHNAYTEDTKSARKEQMAEEMRSAAGDEERELAREMANAFINEVLPEDVFSSPKAGLGLWASQIRCLDAMHGQTMFSVPLTQNEAIMSMAMLKFSIAADGRYYLAVGIAKDLQLNPRISQGGCIDIYKIDPTCSSLEFMHRTDIDEIPGALCGFQGRLLAGCGRMLRIYDFGKKKMLRKCENKHIPYQIVNIQAMGHRVYVSDVQESVFFIRYRRAENQLIIFADDTHPRWVTATTLLDYDTIAIADKFGNLSIQRLPHSVTDDVDEDPTGTKSLWDRGLLSGASQKSENICSFHVGEIIMSLQKATLIPGGSEALIYATLSGTVGAFVPFTSREDYDFFQHLEMHMRNENPPLCGRDHLSYRSSYYPVKNVLDGDLCEQYLSIEAAKQKSIAGDMFRTPNQICKKLEDIRTRYAF
With B9, in the experiment with Hsp60B, the MAPPIT interaction score is 1.36.
